RORg inh: inhibitors of mouse ROR gamma transcriptional activity | AID 2551 | Potency, µM (titrated, usually from 53.6 µM), without a hit: top-dose activity change, negative = inhibition, usual class: inhibitors | P51450 | 5.4% of 310,000 active | Drosophila S2 Gal4-RORgamma UAS-luciferase reporter, 20 h; note: nearly all actives have a fitted effect of over 60% in size
Target sequence (P51450 whole entry, looked up, the tested form may be a part): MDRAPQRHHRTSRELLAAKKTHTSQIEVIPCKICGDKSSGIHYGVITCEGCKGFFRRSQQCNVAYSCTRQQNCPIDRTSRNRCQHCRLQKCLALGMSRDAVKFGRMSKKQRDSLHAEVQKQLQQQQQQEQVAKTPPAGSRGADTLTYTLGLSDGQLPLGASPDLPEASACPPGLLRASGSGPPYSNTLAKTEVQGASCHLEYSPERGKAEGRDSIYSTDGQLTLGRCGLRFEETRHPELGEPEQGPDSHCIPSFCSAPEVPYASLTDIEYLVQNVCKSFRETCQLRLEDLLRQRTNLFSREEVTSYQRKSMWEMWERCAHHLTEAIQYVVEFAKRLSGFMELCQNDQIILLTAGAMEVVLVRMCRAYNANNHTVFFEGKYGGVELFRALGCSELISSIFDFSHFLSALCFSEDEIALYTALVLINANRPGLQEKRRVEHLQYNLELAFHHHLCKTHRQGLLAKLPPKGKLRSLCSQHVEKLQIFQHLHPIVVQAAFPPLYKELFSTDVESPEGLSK
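Drosophila S2 cells stably expressing Gal4-DBD/mouse RORγ fusion under metallothionein promoter plus UAS-luciferase; compound 1 h, then 700 uM CuSO4 induction for 20 h at ambient temperature; inhibition read as reduced luminescence.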
Gal4-VP16 FLuc: Gal4-VP16 reporter inhibition counter-screen | Drosophila S2 Gal4-VP16 UAS-luciferase, luminescence, 20 h | Potency, µM (top dose mostly 53.6 µM), for inactives: top-dose activity, negative = inhibition, hits mostly inhibitors | 3.5% of 310,000 active | AID 2546;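 note: Gal4-VP16 expression switched on by copper sulfate through the metallothionein promoter; nearly all actives have a fitted effect of over 50% in size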
Luc counter: blocks Kinase-Glo luciferase, a counter-screen artifact; AID 1379; Potency, µM (highest dose often 38.3 µM), for inactives: top-dose activity change, negative = inhibition, usual class: inhibitors; Kinase-Glo luciferase, ATP luminescence, 8 min; 0.28% of 200,000 active; note: nearly all actives have a fitted effect of over 60% in size
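Recombinant Kinase-Glo luciferase, 10 uM ATP (linear range), luciferin; imidazole pH 7.2 / KCl / MgCl2 / Tween / BSA buffer; 8 min RT; luminescence.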
* marks the source's active call; other numbers are inactive results; ? = inconclusive; . = not tested or not shown; [ ] = dose if it differs, or a comment. This is a sample that favours compounds with a hit; in the whole collection about 6.4% have one here. Calls come from the whole dose curve; as a rule, active = well fitted curve in the direction sought with a large enough effect; inconclusive = small, poorly fitted or top-dose-only effect, or another doubt; inactive = no such curve, though single readings can be large; an effect the other way counts as inactive or inconclusive. % is set by controls: 0 for no effect and ±100 for the full control effect; potency is the fitted concentration of half-maximal effect.

SMILES | RORg inh | Gal4-VP16 FLuc | Luc counter
COc1ccc(C(=O)/C=C/Nc2ccccn2)c(OC)c1 | -3% | -21% | .
Cc1ccc(OCc2n[nH]c(=S)n2-c2ccc(Br)cc2)cc1 | 2.2µM* | 5.6µM* | .
COc1cc2c(cc1OC)CN(C(=S)Nc1ccc(C)cc1C)CC2 | 10µM* | 20µM* | 4%
Cn1c(O)c(N=NC(=O)c2cccc(S(=O)(=O)N3CCCCC3)c2)c2ccccc21 | -1% | -14% | 0%
CCn1c(C)nnc1SCC(=O)Nc1ccc(Cl)cc1 | 41% | 5% | .
O=C(N/N=C/c1ccccc1)c1ccc(NC(=O)c2ccc(F)cc2)cc1 | -30% | 2% | .
CC(C)CCn1c(=S)[nH]c2ncccc2c1=O | 5µM* | -28% | 5%
COc1ccc(N(CC(=O)Nc2ccccc2OC)S(=O)(=O)c2ccc(OC)c(OC)c2)cc1 | 13% | 25% | .
O=C(Nc1nnc(-c2cccs2)o1)c1cc(-c2ccccc2)nc2ccccc12 | 1.4µM* | 2.5µM* | 0%
COc1cc(OC)c(OC)cc1/C=N/NC(=S)NCCN1CCOCC1 | 4µM* | 7.1µM* | 0%
Cc1ccc(S(=O)(=O)Nc2ccccc2-c2ccccc2NS(=O)(=O)c2ccc(C)cc2)cc1 | 3% | -24% | 8%
C/C(=N\NC(=O)c1cc(Br)ccc1O)c1cccc(NC(=O)c2ccccc2F)c1 | 11µM* | 1% | .
CCOC1(OCC)C(c2ccc(N)cc2)C(C#N)(C#N)C1(OCC)OCC (centres undefined) | -3% | 7% | -3%
Cc1cc(SCC(=O)c2cccs2)n2nc(C)c(-c3ccccc3)c2n1 | 3.2µM* | 5.6µM* | 0%
O=C(NC[C@H]1CCCCN1)c1cc(OCC(F)(F)F)ccc1OCC(F)(F)F | 0% | 4% | 0%
CCN(CC)CCCNC(=O)c1cc2c(Cl)nc3ccccc3c2s1 | -28% | -19% | -1%
CCN(CC)CCNC(=O)c1ccc(NC(=O)c2cccc(S(=O)(=O)Nc3ccc(C)cc3)c2)cc1 | -105% | 16µM* | 5%
Cc1noc(C)c1CCC(=O)N1CCCC(N2CCN(c3ccc(F)cc3)CC2)C1 (centres undefined) | -4% | 1% | .
O=C(Cc1csc(NC(=O)c2ccc(F)cc2)n1)NO | -26% | 6% | 0%
O=C(N/N=C/c1ccccn1)c1cccs1 | 7.1µM* | ? | ?
Cn1c(O)c(N=N/C(=N/c2ccccn2)c2ccccn2)c2cc(Br)ccc21 | . | . | -6%
Fc1ccc(CNC(=S)Nc2ccc(OC(F)F)cc2)cc1 | 11µM* | ? | -3%
COC(=O)C(C)Sc1nc(NCc2ccccc2)nc(N(C)C)n1 (centres undefined) | 22% | -15% | -2%
Cc1ccc(S(=O)(=O)CC#CCOC(=O)c2ccc([N+](=O)[O-])cc2)cc1 | 10µM* | ? | 2%
Cc1ccc(S(=O)(=O)NC(C(=O)Oc2ccc3c(C(F)(F)F)cc(=O)oc3c2)c2ccccc2)cc1 (centres undefined) | 29% | -35% | 9%
SMILES | RORg inh | Gal4-VP16 FLuc | Luc counter
O=C(Nc1nc2ccccc2[nH]1)c1cc(F)cc(F)c1 | -24% | ? | .
CN(C)c1ccc(C(C(=O)NC2CCCC2)N(C(=O)c2ccco2)C2CC2)cc1 (centres undefined) | 8% | 3% | .
CCCCOc1ccc(CSC(CC(=O)O)C(=O)O)cc1 (centres undefined) | 2.2µM* | -16% | 0%
COc1ccc(/C=C/C2=Nc3ccccc3NC(C)(C)C2)cc1OC | 34% | ? | .
CCN(CC)CCn1c2ccccc2c2nc3ccc([N+](=O)[O-])cc3cc21 | -11% | -18% | .
CN1CCN(C(=O)CCN2C(=O)/C(=C/c3ccc(F)cc3)SC2=S)CC1 | -28% | -2% | .
COc1cccc(C2=CC(c3ccc(OC)c(OC)c3)NC(=S)N2)c1 (centres undefined) | ? | -10% | .
Cc1onc(-c2ccc(Cl)cc2)c1-c1ccnn1S(=O)(=O)c1cccc(C(F)(F)F)c1 | ? | 5% | .
Cc1nn(-c2nc3ccccc3[nH]2)c(=O)c2ccccc12 | 0.18µM* | 0.32µM* | 1.4µM*
COc1ccc(OC)c(/C=N/NC(=O)c2cc(-c3ccc(C)o3)nc3ccccc23)c1 | ? | ? | -9%
COc1ccccc1Nc1nc(N)nc(CN2CCCCC2)n1 | -41% | -12%[10 µM] | -1%
O=C1C[C@@H](c2ccccc2Cl)N1S(=O)(=O)c1ccccc1[N+](=O)[O-] | -9% | 15% | .
Cc1ccc(C(=O)CC(=O)c2ccccc2C)c(O)c1 | 3.5µM* | 5.6µM* | .
COc1ccc(C2c3[nH]c4ccccc4c3CCN2C(=O)Cc2nonc2C)c(F)c1 (centres undefined) | -4% | -8% | .
CCCCSCCCNC(=S)Nc1ccccc1C | 2.5µM* | ? | -1%
Cc1cc(C(=O)Nc2ccccn2)cs1 | 11µM* | ? | ?
COC(=O)Cc1cc(=O)oc2cc(O)ccc12 | 15% | -3% | 1%
COc1cc(/C=C2\SC(=S)N(NC(=O)c3cccnc3)C2=O)ccc1O | -10% | -3% | .
CC(=O)Nc1ccc(NC(=O)COC(=O)c2c(C)nn(-c3ccccc3)c2C)cc1 | 22% | 2% | 5%
COc1ccc(NC(=O)CCCn2cnc3ccccc3c2=O)c(OC)c1 | 3% | -1% | .
CC(C)C[C@H](NC(=O)[C@H](CC(C)C)NC(=O)[C@@H](Cc1c[nH]c2ccccc12)NC(=O)[C@H](Cc1ccccc1)NC(=O)[C@@H](Cc1c[nH]c2ccccc12)NC(=O)[C@H](CCC(N)=O)NC(=O)[C@H](CCC(N)=O)NC(=O)[C@@H]1CCCN1C(=O)[C@H](CCCCN)NC(=O)[C@@H]1CCCN1C(=O)[C@@H](CCCNC(=N)N)NC(=O)[C@@H]1CCCN1C(=O)CNC(=O)[C@H](CC(C)C)NC(=O)[C@H](CC(C)C)NC(=O)[C@H](Cc1ccc(O)cc1)NC(=O)CNC(=O)[C@H](C)NC(=O)[C@H](CO)NC(=O)[C@H](CC(N)=O)NC(=O)[C@H](CC(C)C)NC(=O)[C@@H](NC(=O)[C@H](Cc1c[nH]c2ccccc12)NC(=O)CN)[C@@H](C)O)C(N)=O | 9% | -9% | .
CCC(CC)COC(=O)C1=C(C)NC(=O)NC1c1ccc2c(c1)OCO2 (centres undefined) | ? | 1% | .
NC(=S)n1[nH]c(-c2ccc([N+](=O)[O-])cc2)c(N=Nc2cccc([N+](=O)[O-])c2)c1=O | 0.63µM* | 2.5µM* | 3%
Cc1ccccc1Nc1ncnc2c1cnn2-c1ccccc1 | ? | 16µM* | 1%
CCOC(=O)c1c(-c2ccc(C)o2)csc1N | -36% | 7% | 0%
SMILES | RORg inh | Gal4-VP16 FLuc | Luc counter
COc1ccc(C(=O)Nn2c(SCC(=O)NCc3ccco3)nc3ccccc3c2=O)cc1 | 10µM* | 8.9µM* | -28%
O=C(O)COCC(=O)Nc1ccc(OCCc2ccccc2)cc1 | -34% | 2% | .
CSCCC(NC(=O)c1ccc(C(C)(C)C)cc1)C(=O)O (centres undefined) | 0% | -6% | 0%
CC(C)Cc1ccc(C(C)C(=O)OCC(=O)c2c[nH]c3ccccc23)cc1 (centres undefined) | ? | 18µM* | -2%
Cc1onc(-c2ccccc2Cl)c1C(=O)NC(=S)NCCc1ccccc1 | 10µM* | 20µM* | 0%
C/C=C/C1=CC2=CC(=O)C(C)(OC(=O)c3c(C)cc(O)cc3O)C(=O)C2=CO1 (centres undefined) | 0% | -1% | -2%
CCOC(=O)Cc1csc(NC(=O)Cc2ccc(Cl)cc2)n1 | 44% | -12% | .
CCn1ncc([N+](=O)[O-])c1C(=O)N1CCc2ccccc2C1 | -42% | 1% | .

Screens as filed in PubChem.
